# Columns and labels:
# Assay in all cases: DAPPL (digital affinity profiling via proximity ligation, sequencing); 10 mM Tris-HCl pH 7.5, 50 mM NaCl, 1 mM DTT, 4% glycerol, room temperature, 30 min; GST-TFs on glutathione beads, 16-mer random dsDNA library, 0.1% formaldehyde crosslink after washing; high values mean tight binding
# Settings in all cases: protein: recombinant; tags: N-terminal GST; dsDNA, one strand shown
# ELK1 = target: T1, ELK1 (Homo sapiens, UniProt P19419 1-428)
# T1 sequence: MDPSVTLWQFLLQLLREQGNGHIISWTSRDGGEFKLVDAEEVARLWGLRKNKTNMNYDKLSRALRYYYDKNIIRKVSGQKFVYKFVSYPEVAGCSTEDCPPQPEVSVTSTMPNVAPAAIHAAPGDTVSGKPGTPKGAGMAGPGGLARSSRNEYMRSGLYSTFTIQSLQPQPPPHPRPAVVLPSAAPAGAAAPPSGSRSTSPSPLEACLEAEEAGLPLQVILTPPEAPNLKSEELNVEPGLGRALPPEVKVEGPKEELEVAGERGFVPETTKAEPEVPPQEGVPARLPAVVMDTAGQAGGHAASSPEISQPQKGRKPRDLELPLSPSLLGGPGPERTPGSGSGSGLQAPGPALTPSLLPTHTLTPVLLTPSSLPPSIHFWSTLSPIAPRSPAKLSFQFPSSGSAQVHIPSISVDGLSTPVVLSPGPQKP
# Summary of the method: (§1)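 Binding signal is each hexamer's read frequency for a factor divided by its frequency in the tag-only sample. The factors were GST-fused human transcription factors from yeast, captured on glutathione beads, DNA-barcoded and pooled with that sample. Pools were incubated with 200 nmole of a random double-stranded 16-mer DNA library in Tris/NaCl/DTT/glycerol buffer at room temperature for 30 min, then washed, crosslinked with 0.1% formaldehyde, proximity-ligated with BsaI/T4 ligase (1 h, 37 °C), PCR-amplified and sequenced on an Illumina NextSeq500.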
# ERG = target: T2, ERG (Homo sapiens, UniProt P11308 1-479)
# T2 sequence: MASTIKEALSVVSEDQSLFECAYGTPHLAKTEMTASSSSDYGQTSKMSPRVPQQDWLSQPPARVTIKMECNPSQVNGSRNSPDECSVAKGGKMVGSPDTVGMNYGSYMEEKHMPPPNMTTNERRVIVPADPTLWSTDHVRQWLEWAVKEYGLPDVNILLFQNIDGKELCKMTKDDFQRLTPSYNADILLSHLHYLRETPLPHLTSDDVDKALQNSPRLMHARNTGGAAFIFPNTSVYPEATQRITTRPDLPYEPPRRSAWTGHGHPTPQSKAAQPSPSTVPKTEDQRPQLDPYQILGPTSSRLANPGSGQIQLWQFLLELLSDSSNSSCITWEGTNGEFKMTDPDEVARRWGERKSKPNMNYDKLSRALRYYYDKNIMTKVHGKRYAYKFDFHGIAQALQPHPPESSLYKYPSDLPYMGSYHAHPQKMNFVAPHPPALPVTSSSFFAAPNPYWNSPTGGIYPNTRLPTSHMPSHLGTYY
# Summary of the method: as §1
# ELF1 = ELF1 (Homo sapiens, UniProt P32519 1-619)
# ELF1, sequence (P32519 whole entry): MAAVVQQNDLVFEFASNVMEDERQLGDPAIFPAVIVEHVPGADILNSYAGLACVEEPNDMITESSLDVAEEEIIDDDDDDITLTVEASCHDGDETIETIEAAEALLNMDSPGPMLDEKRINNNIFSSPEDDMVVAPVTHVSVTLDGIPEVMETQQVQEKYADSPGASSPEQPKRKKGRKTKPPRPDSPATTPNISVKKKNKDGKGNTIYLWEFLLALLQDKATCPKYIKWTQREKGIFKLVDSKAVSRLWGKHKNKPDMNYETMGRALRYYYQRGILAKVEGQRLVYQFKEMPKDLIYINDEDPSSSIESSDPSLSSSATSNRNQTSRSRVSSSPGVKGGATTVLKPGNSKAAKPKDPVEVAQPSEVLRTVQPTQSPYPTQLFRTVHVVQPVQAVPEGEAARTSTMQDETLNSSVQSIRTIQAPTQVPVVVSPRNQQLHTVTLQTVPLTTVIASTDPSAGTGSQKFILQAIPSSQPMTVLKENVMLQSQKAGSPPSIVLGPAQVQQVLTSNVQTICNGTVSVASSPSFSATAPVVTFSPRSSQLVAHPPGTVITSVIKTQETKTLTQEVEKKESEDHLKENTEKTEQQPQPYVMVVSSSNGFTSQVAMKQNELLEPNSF
# Summary of the method: as §1
# EHF = target: T3, EHF (Homo sapiens, UniProt Q9NZC4 1-300)
# T3 sequence: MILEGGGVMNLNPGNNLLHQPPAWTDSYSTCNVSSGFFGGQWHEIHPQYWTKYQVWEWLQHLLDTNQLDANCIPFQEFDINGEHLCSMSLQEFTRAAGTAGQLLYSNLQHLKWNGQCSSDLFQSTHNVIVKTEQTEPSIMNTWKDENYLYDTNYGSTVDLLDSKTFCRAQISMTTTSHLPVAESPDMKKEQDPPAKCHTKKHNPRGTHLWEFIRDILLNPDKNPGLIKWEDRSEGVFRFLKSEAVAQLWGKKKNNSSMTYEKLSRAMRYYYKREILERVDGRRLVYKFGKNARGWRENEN
# Summary of the method: as §1
# SPI1 = SPI1 (Homo sapiens, UniProt P17947 1-270)
# Summary of the method: as §1
# SPIB = SPIB (Homo sapiens, UniProt Q01892 1-262)
# SPIB, sequence (Q01892 whole entry): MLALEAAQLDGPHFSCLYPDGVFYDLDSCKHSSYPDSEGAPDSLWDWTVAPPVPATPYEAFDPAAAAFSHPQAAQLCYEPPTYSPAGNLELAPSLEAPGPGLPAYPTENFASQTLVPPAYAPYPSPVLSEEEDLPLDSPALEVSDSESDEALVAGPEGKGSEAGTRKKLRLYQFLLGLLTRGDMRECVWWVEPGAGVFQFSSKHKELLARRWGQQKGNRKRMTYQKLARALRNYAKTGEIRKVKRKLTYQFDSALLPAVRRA
# Summary of the method: as §1
# FEV = target: T4, FEV (Homo sapiens, UniProt Q99581 1-238)
# T4 sequence: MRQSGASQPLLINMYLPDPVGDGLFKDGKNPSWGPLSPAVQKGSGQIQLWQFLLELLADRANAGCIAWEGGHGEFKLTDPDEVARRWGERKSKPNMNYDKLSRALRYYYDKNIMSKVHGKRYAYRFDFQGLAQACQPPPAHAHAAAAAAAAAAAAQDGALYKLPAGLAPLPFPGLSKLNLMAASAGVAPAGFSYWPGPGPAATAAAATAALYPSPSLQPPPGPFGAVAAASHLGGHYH
# Summary of the method: as §1
# ETV5 = ETV5 (Homo sapiens, UniProt P41161 1-510)
# ETV5, sequence (P41161 whole entry): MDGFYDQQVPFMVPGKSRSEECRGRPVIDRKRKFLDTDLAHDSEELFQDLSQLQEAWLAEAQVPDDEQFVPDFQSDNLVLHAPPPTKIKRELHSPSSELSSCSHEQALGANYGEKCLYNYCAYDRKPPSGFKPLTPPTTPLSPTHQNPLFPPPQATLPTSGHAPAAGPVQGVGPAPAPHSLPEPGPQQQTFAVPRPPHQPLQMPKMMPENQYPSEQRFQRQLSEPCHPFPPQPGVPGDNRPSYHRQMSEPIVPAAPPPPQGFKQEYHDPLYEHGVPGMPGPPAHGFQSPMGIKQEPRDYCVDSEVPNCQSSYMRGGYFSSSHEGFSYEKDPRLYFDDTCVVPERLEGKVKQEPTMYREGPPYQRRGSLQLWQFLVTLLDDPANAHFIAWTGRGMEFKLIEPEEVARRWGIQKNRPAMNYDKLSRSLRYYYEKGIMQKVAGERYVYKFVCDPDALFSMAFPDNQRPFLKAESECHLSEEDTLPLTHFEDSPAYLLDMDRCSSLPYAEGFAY
# Summary of the method: as §1
# ELK4 = target: T5, ELK4 (Homo sapiens, UniProt P28324-2 1-405)
# T5 sequence: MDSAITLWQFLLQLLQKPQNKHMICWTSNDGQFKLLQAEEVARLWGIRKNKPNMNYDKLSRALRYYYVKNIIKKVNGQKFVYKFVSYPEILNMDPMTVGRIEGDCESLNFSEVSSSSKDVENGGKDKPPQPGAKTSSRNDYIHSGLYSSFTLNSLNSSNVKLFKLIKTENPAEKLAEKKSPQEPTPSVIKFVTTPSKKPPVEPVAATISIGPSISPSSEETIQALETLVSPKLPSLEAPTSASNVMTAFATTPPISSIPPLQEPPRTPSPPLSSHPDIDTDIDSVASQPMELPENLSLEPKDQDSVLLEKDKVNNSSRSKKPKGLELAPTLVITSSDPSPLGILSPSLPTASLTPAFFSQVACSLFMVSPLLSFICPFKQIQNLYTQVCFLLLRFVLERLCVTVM
# Summary of the method: as §1
# ELF3 = target: T6, ELF3 (Homo sapiens, UniProt P78545 1-371)
# T6 sequence: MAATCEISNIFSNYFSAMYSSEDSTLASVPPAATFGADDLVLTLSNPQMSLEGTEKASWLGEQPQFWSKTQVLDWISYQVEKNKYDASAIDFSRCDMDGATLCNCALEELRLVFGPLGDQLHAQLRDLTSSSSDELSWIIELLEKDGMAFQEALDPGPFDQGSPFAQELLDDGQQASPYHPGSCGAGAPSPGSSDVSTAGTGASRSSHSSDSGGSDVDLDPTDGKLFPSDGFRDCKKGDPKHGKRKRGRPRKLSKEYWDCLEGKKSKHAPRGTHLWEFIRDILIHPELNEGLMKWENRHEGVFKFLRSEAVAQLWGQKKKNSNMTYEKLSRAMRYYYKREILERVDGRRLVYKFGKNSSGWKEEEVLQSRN
# Summary of the method: as §1
# ETV1 = ETV1 (Homo sapiens, UniProt P50549 1-477)
# ETV1, sequence (P50549 whole entry): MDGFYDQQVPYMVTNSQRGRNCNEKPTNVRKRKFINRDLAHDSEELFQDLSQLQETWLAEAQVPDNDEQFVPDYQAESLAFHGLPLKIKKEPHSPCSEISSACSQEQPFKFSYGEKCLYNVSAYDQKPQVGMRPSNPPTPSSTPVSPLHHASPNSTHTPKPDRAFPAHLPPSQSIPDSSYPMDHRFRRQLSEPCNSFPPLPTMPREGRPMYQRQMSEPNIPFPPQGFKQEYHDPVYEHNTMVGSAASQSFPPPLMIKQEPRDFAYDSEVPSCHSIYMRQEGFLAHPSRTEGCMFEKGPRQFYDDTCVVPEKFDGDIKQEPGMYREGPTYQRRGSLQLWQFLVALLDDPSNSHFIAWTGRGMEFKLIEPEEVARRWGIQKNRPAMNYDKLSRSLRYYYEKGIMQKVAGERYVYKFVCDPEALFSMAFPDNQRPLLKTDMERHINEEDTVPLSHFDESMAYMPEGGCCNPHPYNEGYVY
# Summary of the method: as §1
# ERF = target: T7, ERF (Homo sapiens, UniProt P50548 1-548)
# T7 sequence: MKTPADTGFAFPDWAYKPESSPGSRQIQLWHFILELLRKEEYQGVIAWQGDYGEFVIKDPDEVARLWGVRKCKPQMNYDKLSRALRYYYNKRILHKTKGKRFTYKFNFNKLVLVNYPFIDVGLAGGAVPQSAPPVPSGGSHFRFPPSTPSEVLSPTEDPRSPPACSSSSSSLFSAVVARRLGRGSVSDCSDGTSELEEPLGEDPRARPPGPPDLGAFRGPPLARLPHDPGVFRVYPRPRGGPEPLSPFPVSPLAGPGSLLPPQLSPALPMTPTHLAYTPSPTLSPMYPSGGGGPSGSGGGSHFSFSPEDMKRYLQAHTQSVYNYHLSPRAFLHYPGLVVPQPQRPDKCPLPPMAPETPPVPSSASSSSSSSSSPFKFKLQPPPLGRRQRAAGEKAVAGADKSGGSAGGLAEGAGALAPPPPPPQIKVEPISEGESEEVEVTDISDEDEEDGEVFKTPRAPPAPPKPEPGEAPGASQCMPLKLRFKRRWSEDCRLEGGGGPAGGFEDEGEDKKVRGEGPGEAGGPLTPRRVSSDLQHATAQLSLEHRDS
# Summary of the method: as §1
# ETV3L = target: T8, ETV3L (Homo sapiens, UniProt Q6ZN32 1-361)
# T8 sequence: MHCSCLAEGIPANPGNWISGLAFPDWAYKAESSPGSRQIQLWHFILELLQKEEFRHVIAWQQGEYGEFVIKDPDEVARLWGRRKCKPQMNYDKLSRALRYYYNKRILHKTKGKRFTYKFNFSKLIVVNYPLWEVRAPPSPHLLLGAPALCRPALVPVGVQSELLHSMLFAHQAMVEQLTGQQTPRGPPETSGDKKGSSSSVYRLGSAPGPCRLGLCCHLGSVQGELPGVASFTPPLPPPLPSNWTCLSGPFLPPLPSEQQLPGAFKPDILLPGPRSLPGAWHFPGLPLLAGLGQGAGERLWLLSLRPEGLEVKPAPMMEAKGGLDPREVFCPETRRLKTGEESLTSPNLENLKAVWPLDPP
# Summary of the method: as §1
# ETS2 = target: T9, ETS2 (Homo sapiens, UniProt P15036 1-469)
# T9 sequence: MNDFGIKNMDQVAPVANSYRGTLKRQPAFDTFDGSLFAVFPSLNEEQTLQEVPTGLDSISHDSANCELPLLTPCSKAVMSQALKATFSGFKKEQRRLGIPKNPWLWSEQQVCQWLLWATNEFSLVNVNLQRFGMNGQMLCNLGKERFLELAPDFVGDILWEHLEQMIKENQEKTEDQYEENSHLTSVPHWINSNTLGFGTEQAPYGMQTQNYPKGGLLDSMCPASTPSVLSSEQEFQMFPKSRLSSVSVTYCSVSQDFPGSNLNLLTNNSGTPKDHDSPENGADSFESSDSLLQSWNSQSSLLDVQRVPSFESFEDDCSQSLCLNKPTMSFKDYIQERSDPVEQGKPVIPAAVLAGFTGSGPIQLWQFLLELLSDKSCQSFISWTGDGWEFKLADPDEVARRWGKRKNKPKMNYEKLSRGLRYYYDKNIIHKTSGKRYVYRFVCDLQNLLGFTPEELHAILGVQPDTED
# Summary of the method: as §1
# SPDEF = target: T10, SPDEF (Homo sapiens, UniProt O95238 1-335)
# T10 sequence: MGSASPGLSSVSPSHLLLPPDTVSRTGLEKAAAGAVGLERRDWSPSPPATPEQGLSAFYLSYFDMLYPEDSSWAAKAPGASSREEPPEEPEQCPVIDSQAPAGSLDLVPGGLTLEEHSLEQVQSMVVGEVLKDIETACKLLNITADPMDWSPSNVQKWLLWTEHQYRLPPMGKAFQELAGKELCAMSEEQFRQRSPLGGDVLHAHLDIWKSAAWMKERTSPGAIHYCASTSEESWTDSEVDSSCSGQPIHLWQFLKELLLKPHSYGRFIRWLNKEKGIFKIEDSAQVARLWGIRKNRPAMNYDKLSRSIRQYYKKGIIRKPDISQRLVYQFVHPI
# Summary of the method: as §1
# ETV7 = target: T11, ETV7 (Homo sapiens, UniProt Q9Y603 1-341)
# T11 sequence: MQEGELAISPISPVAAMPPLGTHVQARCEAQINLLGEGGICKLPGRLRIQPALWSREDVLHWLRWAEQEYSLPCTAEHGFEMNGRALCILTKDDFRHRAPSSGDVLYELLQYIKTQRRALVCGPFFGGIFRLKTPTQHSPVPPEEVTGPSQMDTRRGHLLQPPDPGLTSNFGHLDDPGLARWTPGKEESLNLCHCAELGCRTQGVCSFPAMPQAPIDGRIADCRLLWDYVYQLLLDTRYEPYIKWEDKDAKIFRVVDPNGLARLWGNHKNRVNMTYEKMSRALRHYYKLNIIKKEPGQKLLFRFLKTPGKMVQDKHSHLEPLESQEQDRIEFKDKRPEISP
# Summary of the method: as §1
# ETV3 = target: T12, ETV3 (Homo sapiens, UniProt P41162-2 1-143)
# T12 sequence: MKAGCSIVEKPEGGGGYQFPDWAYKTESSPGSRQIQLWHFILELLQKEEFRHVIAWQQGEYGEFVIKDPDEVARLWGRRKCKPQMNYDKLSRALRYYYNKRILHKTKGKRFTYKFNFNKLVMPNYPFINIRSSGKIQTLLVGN
# Summary of the method: as §1
# ETV6 = ETV6 (Homo sapiens, UniProt P41212 1-452)
# ETV6, sequence (P41212 whole entry): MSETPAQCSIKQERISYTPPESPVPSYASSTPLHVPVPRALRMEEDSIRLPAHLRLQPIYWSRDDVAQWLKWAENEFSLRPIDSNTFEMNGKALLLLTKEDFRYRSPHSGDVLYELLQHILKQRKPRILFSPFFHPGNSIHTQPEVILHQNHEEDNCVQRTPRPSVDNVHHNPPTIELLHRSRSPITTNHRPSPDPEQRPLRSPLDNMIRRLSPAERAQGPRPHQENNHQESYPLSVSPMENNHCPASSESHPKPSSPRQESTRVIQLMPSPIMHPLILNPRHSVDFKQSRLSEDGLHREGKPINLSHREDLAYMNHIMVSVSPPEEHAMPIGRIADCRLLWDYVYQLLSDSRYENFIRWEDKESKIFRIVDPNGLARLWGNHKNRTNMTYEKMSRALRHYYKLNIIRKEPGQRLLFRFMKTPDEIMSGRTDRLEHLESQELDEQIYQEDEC
# Summary of the method: as §1
sequence,measurement,setting,value
GGCTAT,binding signal,ELK1,"1.06 fold enrichment (6-mer frequency, TF over GST control)"
same,binding signal,ERG,"1.07 fold enrichment (6-mer frequency, TF over GST control)"
same,binding signal,ELF1,"1.02 fold enrichment (6-mer frequency, TF over GST control)"
same,binding signal,EHF,"1.12 fold enrichment (6-mer frequency, TF over GST control)"
same,binding signal,SPI1,"1.03 fold enrichment (6-mer frequency, TF over GST control)"
same,binding signal,SPIB,"1.02 fold enrichment (6-mer frequency, TF over GST control)"
same,binding signal,FEV,"1.06 fold enrichment (6-mer frequency, TF over GST control)"
same,binding signal,ETV5,"1 fold enrichment (6-mer frequency, TF over GST control)"
same,binding signal,ELK4,"1.15 fold enrichment (6-mer frequency, TF over GST control)"
same,binding signal,ELF3,"1.01 fold enrichment (6-mer frequency, TF over GST control)"
same,binding signal,ETV1,"1.07 fold enrichment (6-mer frequency, TF over GST control)"
same,binding signal,ERF,"1.06 fold enrichment (6-mer frequency, TF over GST control)"
same,binding signal,ETV3L,"1.07 fold enrichment (6-mer frequency, TF over GST control)"
same,binding signal,ETS2,"1.02 fold enrichment (6-mer frequency, TF over GST control)"
same,binding signal,SPDEF,"1.05 fold enrichment (6-mer frequency, TF over GST control)"
same,binding signal,ETV7,"1.12 fold enrichment (6-mer frequency, TF over GST control)"
same,binding signal,ETV3,"1.06 fold enrichment (6-mer frequency, TF over GST control)"
same,binding signal,ETV6,"1.03 fold enrichment (6-mer frequency, TF over GST control)"
